Sampled rows, rich in hits. Any-hit rate of the full collection: about 12%.
Shiga inhibitor: blocks Shiga toxin action in Vero cells; Vero cells, Shiga toxin protein synthesis inhibition reporter; inhibition, % at 38.7 µM; 290,000 compounds, 9.2% hits; AID 2315; in the data active = inhibition mostly above about 28%, no sharp cut-off; inactive = mostly below about 43%
Sm TGR inh: blocks Schistosoma mansoni thioredoxin glutathione reductase | purified TGR, DTNB reduction, TNB absorbance 405 nm | Potency, µM (series often up to 114 µM), most hits filed as inhibitors | 360,000 compounds, 3% hits; active = well fitted inhibition curve with a large enough effect; inconclusive = small, poorly fitted or top-dose-only effect; inactive = no such curve, though single readings can be large or run the other way; also: nearly all actives have a fitted effect of over 60% in size
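Kinetic colorimetric format: TGR-catalysed, NADPH-driven DTNB reduction monitored via TNB absorbance. Enzyme dispensed at 20 nM; compound exposure 15 min at room temperature before reaction start.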
Cycloheximide cs: counter-screen for Shiga toxin inhibitors: cycloheximide protein synthesis inhibition; AID 2314; max response, %; 300,000 compounds, 12% hits; cell reporter, cycloheximide protein synthesis inhibition counterscreen; in the data active = max response mostly above about 13%, no sharp cut-off; inactive = mostly below about 14%; also: read at 38.3 µM for the half of the compounds with a filed dose
FMDV antiviral: foot and mouth disease virus antiviral activity; FMDV antiviral cell-based qHTS; Potency, µM (top dose mostly 57.9 µM), usual class: inhibitors; 410,000 compounds, 1.2% hits; calls by dose curve; tested in HEK293T cells; also: read-out not given here; nearly all actives have a fitted effect of over 45% in size
A number is an active result; 0 = inactive; ? = inconclusive; - = no result given.

SMILES | Shiga inhibitor | Sm TGR inh | Cycloheximide cs | FMDV antiviral
CCCc1noc(-c2ccc(-c3ccccc3)cc2)n1 | 146 | 0 | 66 | 0
Cc1ccc(NC(=O)Nc2ccc([N+](=O)[O-])cc2)nc1 | 0 | 0 | 0 | 0
N#C/C(=C\c1ccc[nH]1)C(=O)Nc1ccccc1Cl | 61 | 0 | 33 | 0
S=C(NCc1ccccc1)Nc1ccc2ccccc2c1 | 102 | 0 | 76 | 0
COc1ccc(C=Nc2cccnc2N)cc1 | - | 0 | 24 | 0
O=C(Nc1c(C(=O)N2CCN(c3ccc(F)cc3)CC2)oc2ccccc12)c1c(F)cccc1F | - | 0 | - | 0
CSCC[C@H](NC(=O)[C@H](Cc1ccc(OS(=O)(=O)O)cc1)NC(=O)[C@@H](N)CC(=O)O)C(=O)NCC(=O)N[C@@H](Cc1c[nH]c2ccccc12)C(=O)N[C@@H](CCSC)C(=O)N[C@@H](CC(=O)O)C(=O)N[C@@H](Cc1ccccc1)C(N)=O | 0 | - | 0 | -
Cc1cccc(C)c1NC(=O)c1ccc(-c2ccc(Cl)cc2Cl)o1 | 0 | 0 | 0 | 0
COc1ccccc1CNc1nc(NCC2CC2)nc2ccsc12 | - | - | - | 25.1µM
O=C(NCc1ccco1)c1ccc(CS(=O)(=O)Cc2ccc(Cl)cc2)o1 | 0 | 0 | 0 | 0
COc1ccc(OCc2cc(C(=O)NCC(C)(C)N3CCOCC3)no2)c(Cl)c1 | 36 | 0 | 0 | 0
C=CCO/N=C(/C)c1ccc(Oc2cnccn2)cc1 | 47 | 0 | 27 | 0
O=C(NC(=S)Nc1ccc(Br)cn1)c1cccnc1 | 0 | 0 | 28.1 | 0
CCCn1c(CCC(=O)O)nc2cc(S(=O)(=O)N(CC)CC)ccc21 | 0 | 0 | 0 | 0
O=C(Cc1cccs1)Nc1ccccc1NC(=O)Cc1cccs1 | 0 | 0 | 0 | 0
CSc1ccccc1NC(=O)COC(=O)/C=C/c1ccco1 | - | - | - | 0
O=C(O)c1cccc(-c2nnn(Cc3ccccc3Cl)n2)c1 | 95.9 | 0 | 41.2 | 0
Cc1ccccc1OCC(=O)Nc1ccc(OCc2cc(=O)n3ccsc3n2)cc1 | - | 0 | - | 0
Nc1c(-c2ccsc2)cnc2ncnn12 | 0 | 0 | 0 | 0
O=C(NCC(c1cccnc1)N1CCN(c2ccc(F)cc2)CC1)c1cccc(Cl)c1 (stereo not given) | 0 | 0 | 0 | 25.1µM
CSc1ccc(Cl)c(C(=O)Nc2ccc(C)cn2)c1 | 0 | - | 25 | 0
COc1nccnc1NS(=O)(=O)c1ccc(NC(=S)NC(=O)c2ccc(F)cc2)cc1 | 0 | 45µM | 0 | 0
CC(C)(C)OC(=O)[C@H]1[C@H](c2ccc([N+](=O)[O-])cc2)C2(C(=O)c3ccccc3C2=O)C2c3ccccc3C=NN21 (stereo not given in full) | 0 | 0 | 12 | 0
CCOc1ccccc1N(C)C(=O)CCS(=O)(=O)c1ccc2c(c1)NC(=O)C(C)S2 (stereo not given) | 0 | 35.5µM | 0 | 0
CC/C(=N\NC(=O)c1ccc(N2CCCC2=O)cc1)c1ccccc1 | 0 | 0 | 0 | 0
SMILES | Shiga inhibitor | Sm TGR inh | Cycloheximide cs | FMDV antiviral
CCN1/C(=N\N)c2cccc3cccc1c23 | 0 | 22µM | 0 | 0
O=C(Nc1nnc(SCC(=O)N2CCCCC2)s1)c1ccc(F)cc1F | 0 | 0 | 0 | 0
COc1cccc2c1cc1c(=O)n(CC(=O)NCc3ccc(N(C)C)cc3)nc(C)n12 | - | 0 | - | 0
Cc1cccc(NC(=O)c2cccc(NC(=O)c3ccco3)c2)c1 | - | - | - | 0
CCOC(=O)c1c(S(=O)(=O)NCC(=O)Nc2ccc(F)cc2C)c(C)n(C)c1C | - | 0 | - | 0
COCCn1c(SCC(=O)N2CCCc3ccccc32)nnc1-c1ccoc1C | 0 | 39.8µM | 0 | 0
COc1cc(=O)n2c(c1C(=O)NCc1ccco1)CCN(Cc1ccc3ccccc3c1)CC2 | - | - | - | 0
O=C(c1ccccc1)c1ccc(N2CCCC2)cc1 | 53.1 | 0 | 23.5 | 0
CCCCCCC(=O)N(O)C1CC(=O)N(c2ccc(F)cc2)C1=O (stereo not given) | 0 | 0.631µM | 0 | 0
NC(=O)Cc1ccc(C(=O)c2ccc(Cl)cc2)s1 | 57 | 0 | 0 | 0
CN(C)c1ccc(C=Nc2ccccc2)cc1 | 0 | 0 | 0 | -
Cc1ccc(N2C(=O)C3C4C=CC(CC4)C3C2=O)cc1[N+](=O)[O-] (stereo not given) | - | 50µM | 0 | 0
CC(=O)c1ccc(OC(C)c2nc3ccccc3s2)cc1 (stereo not given) | 75 | 0 | 30 | 0
Cc1ccc(S(=O)(=O)N(C)C)cc1NC(=O)COC(=O)/C=C/c1cnc2ccccc2n1 | 0 | 0 | 0 | 0
O=c1c2c3c(sc2nc2n1CCCCC2)CCCCC3 | 73 | 0 | 28 | -
Cc1ccc(NC(=O)Cn2nc(C)n3cccc3c2=O)c(C)c1 | - | 0 | - | 0
C[N+](C)(C)c1ccc(/C=N/Nc2nc(Cl)c(C#N)c(Cl)c2Cl)cc1 | 0 | 45µM | 0 | 0
Cc1ccccc1C(=O)NC1(C(F)(F)F)C(=O)Nc2c1c(=O)[nH]c(=O)n2-c1ccc(F)cc1 (stereo not given) | - | 0 | - | 0
CN(C(=O)CCc1nnc(-c2ccc(-c3ccccc3)cc2)o1)C1CCOCC1 | 30 | 0 | 0 | ?
